Screening data as filed in PubChem.
HTR5A ag – activates human HTR5A in OPRM1-OPRD1 agonist counter-screen; activation, % at 9.3 µM; HTR5A agonist assay, luminescence, cell-based; AID 504692; P47898; actives 0.61% (n = 340,000); in the data active = activation mostly above about 9.5%, no sharp cut-off; inactive = mostly below about 7.6%
MsrA inhibitor – inhibitors of bovine MsrA | purified bovine MsrA, absorbance read-out | inhibition, % at 15.5 µM | actives 0.75% (n = 360,000)
HTR5A inv ctr – inverse agonist of human HTR5A in OPRM1-OPRD1 counter-screen; HTR5A cell line, luminescence, inverse agonism; P47898; actives 0.083% (n = 340,000); AID 504634; inhibition, % at 9.3 µM; in the data active = inhibition mostly above about 23%, no sharp cut-off; inactive = mostly below about 18%
MOR-DOR inv ag – inverse agonists of human mu-delta opioid receptor heterodimerization; P35372+P41143; cell-based MOR-DOR heterodimer luminescence, inverse agonism; inhibition, % at 9.3 µM; actives 0.21% (n = 340,000); in the data active = inhibition above about 22%, passing the limit was not always enough
Target sequence (P35372 whole entry, looked up): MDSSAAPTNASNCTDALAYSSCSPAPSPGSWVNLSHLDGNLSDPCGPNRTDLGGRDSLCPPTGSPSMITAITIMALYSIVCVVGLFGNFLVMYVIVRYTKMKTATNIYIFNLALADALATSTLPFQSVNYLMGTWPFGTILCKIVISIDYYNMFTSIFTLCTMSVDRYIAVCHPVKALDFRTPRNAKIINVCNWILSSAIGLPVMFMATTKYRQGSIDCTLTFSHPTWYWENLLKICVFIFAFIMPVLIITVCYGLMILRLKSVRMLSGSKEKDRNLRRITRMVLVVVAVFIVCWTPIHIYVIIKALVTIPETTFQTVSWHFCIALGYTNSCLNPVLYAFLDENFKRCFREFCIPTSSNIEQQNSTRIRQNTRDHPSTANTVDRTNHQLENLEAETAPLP
Target sequence (P41143 whole entry, looked up): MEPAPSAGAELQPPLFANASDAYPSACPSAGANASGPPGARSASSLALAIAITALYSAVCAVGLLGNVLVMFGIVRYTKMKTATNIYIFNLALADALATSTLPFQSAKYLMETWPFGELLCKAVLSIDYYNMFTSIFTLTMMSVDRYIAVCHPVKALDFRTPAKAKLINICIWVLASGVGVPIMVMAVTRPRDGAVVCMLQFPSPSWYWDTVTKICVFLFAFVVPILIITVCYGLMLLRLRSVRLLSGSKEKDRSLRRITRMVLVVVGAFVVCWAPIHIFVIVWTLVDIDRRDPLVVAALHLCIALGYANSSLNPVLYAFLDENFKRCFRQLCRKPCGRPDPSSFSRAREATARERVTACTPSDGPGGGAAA
MOR-DOR ag – agonists of human mu-delta opioid receptor heterodimerization | P35372+P41143 | cells, OPRM1-OPRD1 heterodimerization, luminescence | activation, % at 9.3 µM | actives 0.3% (n = 340,000); in the data active = activation above about 18%
bovine MsrA act – activates bovine MsrA enzyme. AID 602163. activation, % at 10.6 µM. purified bovine MsrA, absorbance read-out. actives 0.3% (n = 360,000); in the data active = activation above about 7.5%
MsrA conf – confirmation of bovine MsrA inhibitors; shares compounds with MsrA inhibitor; purified bovine MsrA, absorbance read-out; inhibition, % at 15.5 µM; actives 41% (n = 2,300); AID 651822;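 note: coupled to thioredoxin reductase with NADPH and selenocystamine and DMSO as substrate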
Each line names hits and unclear results; the compound was inactive in the other large screens (follow-up assays come after a bar, where shown). This is a sample that favours compounds with a hit; in the whole collection about 1.9% have one here. Cut-off read from the data, not from the text of the source, unless noted: active = inhibition above about 4.5%; inactive = the rest.

CC(=O)C1=C(C)NC(=S)NC1c1ccc(F)cc1 (stereo not given)	none (no result: HTR5A ag, HTR5A inv ctr, MOR-DOR inv ag, MOR-DOR ag, bovine MsrA act)
COc1cc(Nc2ccc(C)cc2)c([N+](=O)[O-])nc1[N+](=O)[O-]	none
Cc1ccc(-c2nc(=S)c3c(n2CC2CCCO2)CC(C)(C)OC3)cc1 (stereo not given)	MsrA inhibitor 4.9 | MsrA conf inactive
Cc1occc1C(=O)N/N=C/C=C/c1ccccc1	MsrA inhibitor 5.5 | MsrA conf 5.1
COc1ccc(NC(=O)c2sc3nc(N4CCCC4)c4c(c3c2N)CC(C)(C)OC4)cc1	MsrA inhibitor 5.3 | MsrA conf inactive
CSc1ccc(/C=N/NC(=O)c2ccc(O)cc2)cc1	MsrA inhibitor 7.9 | MsrA conf 5.8
CC1(C)CC(=O)c2sc(NS(=O)(=O)Cc3ccccc3)nc2C1	MsrA inhibitor 5.3 | MsrA conf inactive
N#C/C(=C(/O)COC(=O)c1cccnc1Cl)c1nc2ccccc2[nH]1	MsrA inhibitor 4.7 | MsrA conf inactive
COC(=O)c1ccc(NC2=CC(=O)CC(C)(C)C2)cc1	MsrA inhibitor 4.9 | MsrA conf 5.0
C[C@H](CO)N1C[C@H](C)[C@@H](CN(C)C(=O)c2ccc(N3CCN(C)CC3)cc2)OCc2cn(nn2)CCCC1=O	none (no result: HTR5A ag, HTR5A inv ctr, MOR-DOR inv ag, MOR-DOR ag, bovine MsrA act)
COc1cc(/C=N/NC(=O)CSc2n[nH]c(=O)[nH]c2=O)cc(OC)c1O	MsrA inhibitor 4.8 | MsrA conf inactive
CC(C(=O)NC(C)(C)C)N1C(=O)c2cccc3cccc(c23)C1=O (stereo not given)	MsrA inhibitor 4.8 | MsrA conf inactive
CCCCCCCCN1C(=O)[C@@H](CC(=O)NCCCOCCCC)C[C@@]2(C(=O)OC)C1=C[C@H](C1CCCC1)O[C@@H]2C	none (no result: HTR5A ag, HTR5A inv ctr, MOR-DOR inv ag, MOR-DOR ag, bovine MsrA act)
CCn1cc(/C=C(\NC(=O)c2ccccc2OC)C(=O)NCCCN2CCOCC2)c2ccccc21	none
CCC(C)/C(C)=N/Nc1ccc(S(N)(=O)=O)cc1[N+](=O)[O-] (stereo not given)	MsrA inhibitor 7.7 | MsrA conf inactive
CCCCN(C(=O)c1cc(Cl)nc2ccccc12)c1c(N)n(CCC)c(=O)[nH]c1=O	none (no result: HTR5A ag, HTR5A inv ctr, MOR-DOR inv ag, MOR-DOR ag)
COC(=O)C1=C(C)N(Cc2cccc(C(F)(F)F)c2)C(=NCc2ccc3c(c2)OCO3)NC1c1cccc(Cl)c1 (stereo not given)	none (no result: HTR5A ag, HTR5A inv ctr, MOR-DOR inv ag, MOR-DOR ag, bovine MsrA act)
COc1ccc(OC)c(/C(C)=N/Nc2ccc(C(=O)O)cc2)c1	none
Cc1cc(C)cc(Nc2ccc([N+](=O)[O-])nc2[N+](=O)[O-])c1	MsrA inhibitor 19 | MsrA conf 17
O=C(C[C@@H]1C[C@@H]2c3cc(NC(=O)c4ccc5c(c4)OCO5)ccc3O[C@@H]2[C@@H](CO)O1)NCc1cccnc1	none (no result: HTR5A ag, HTR5A inv ctr, MOR-DOR inv ag, MOR-DOR ag, bovine MsrA act)
CCOC(=O)C1=C(O)/C(=C/c2ccc(-c3ccccc3C(=O)O)o2)SC1=Nc1ccc(OC)cc1	none
CC(C(=O)NC1C=CS(=O)(=O)C1)N1C(=O)/C(=C\c2ccccc2)SC1=S (stereo not given)	none
Cc1cccc(NC(=O)CN2C(=O)NC(C)(c3ccc4c(c3)OCO4)C2=O)c1 (stereo not given)	none
O=C(COc1ccccc1)N/N=C/c1sc(=O)n(Cc2cccc(C(=O)O)c2)c1Cl	none
COc1ccc(C(=O)N=c2sccn2C)cc1	MsrA inhibitor 5.8 | MsrA conf inactive
Cc1cc(N2CCN(CC(C)(C)O)C[C@H]2C)ccc1N1CCN(CC(C)(C)O)[C@@H](C)C1	none (no result: HTR5A ag, HTR5A inv ctr, MOR-DOR inv ag, MOR-DOR ag, bovine MsrA act)
Cc1ccc(-c2cc(NC(=O)Cc3c(C)[nH]c4ccccc34)ccc2Nc2cccnc2)cc1	none (no result: HTR5A ag, HTR5A inv ctr, MOR-DOR inv ag, MOR-DOR ag, bovine MsrA act)
CCCCOCCCNC(=O)C[C@H]1C[C@@]2(C(=O)OC)C(=C[C@H](C(C)(C)C)O[C@@H]2C)N(CCC2=CCCCC2)C1=O	none (no result: HTR5A ag, HTR5A inv ctr, MOR-DOR inv ag, MOR-DOR ag, bovine MsrA act)
COc1ccc(/C=C/C(=O)NC(=S)Nc2ccc(S(=O)(=O)Nc3nccnc3OC)cc2)cc1	MsrA inhibitor 5.2 | MsrA conf 6.0
O=C(O)CSc1nc2sc3c(c2c(=O)n1-c1ccccc1)CCC3	MsrA inhibitor 5.0 | MsrA conf inactive
CCOC(=O)c1cnc(SC)nc1Sc1ccccc1Cl	MsrA inhibitor 8.2 | MsrA conf inactive
O=C(O)c1cccc(Cn2c(Cl)c(/C=N/NC(=O)c3ccc(O)cc3)sc2=O)c1	MsrA inhibitor 8.5 | MsrA conf 5.5
CC(C)(C)C1=CC(=Nc2ccccc2N)C=C(C(C)(C)C)C1=O	none
Cc1ccc(-c2csc(Cc3nc(-c4cc5ccccc5oc4=O)cs3)n2)cc1	none
CC(=O)C1=C(O)C(=O)N(c2cc(C(C)(C)C)on2)C1c1ccc(Br)cc1 (stereo not given)	MsrA inhibitor 4.9 | MsrA conf inactive
CCCCc1cc(=O)oc2c(CN(C)C)c(O)c(Cl)cc12	MsrA inhibitor 5.0 | MsrA conf inactive
O=S1(=O)CC(N2CCC(c3ccccc3)CC2)CN1Cc1cn(Cc2ccc(C(F)(F)F)cc2)nn1 (stereo not given)	none (no result: HTR5A ag, HTR5A inv ctr, MOR-DOR inv ag, MOR-DOR ag, bovine MsrA act)
CCOC(=O)C(C(=O)OCC)C(C)(C)/C(C)=N\Nc1ccc([N+](=O)[O-])cc1[N+](=O)[O-]	none
C[C@@H]1ON(C)[C@H]2C[C@H]3c4cc(-c5cccc(Cl)c5)ccc4CCN3C[C@@H]12	none (no result: HTR5A ag, HTR5A inv ctr, MOR-DOR inv ag, MOR-DOR ag, bovine MsrA act)
Cc1cc(CNC(=O)COc2ccccc2)c2ccccc2n1	none
O=C(N[C@H](C(=O)N1CCC[C@H]1C(=O)NCc1ccccc1)C1CCCCC1)c1ccc(Cl)c(Cl)c1	none (no result: HTR5A ag, HTR5A inv ctr, MOR-DOR inv ag, MOR-DOR ag, bovine MsrA act)
O=[N+]([O-])c1ccc(Nc2ccccc2O)c([N+](=O)[O-])c1	MsrA inhibitor 5.7 (no result: HTR5A ag, HTR5A inv ctr, MOR-DOR inv ag, MOR-DOR ag) | MsrA conf 7.2
CCN(CC)c1ccc(/C=N/NC(=O)c2ccco2)cc1	MsrA inhibitor 5.2 | MsrA conf inactive
COc1ccc(-n2c(SCC(N)=O)nc3sc4c(c3c2=O)CCN(C)C4)cc1	MsrA inhibitor 6.1 | MsrA conf inactive
C/C(=N\Nc1ccc([N+](=O)[O-])cc1[N+](=O)[O-])C(C)C(C)C (stereo not given)	MsrA inhibitor 16 | MsrA conf 14
O=C(COc1ccc2c(-c3ccccc3)cc(=O)oc2c1)NCC1CCC(C(=O)O)CC1 (stereo not given)	MsrA inhibitor 5.0 | MsrA conf inactive
COc1ccc(CC(=O)N/N=C/c2ccc(-c3cccc(C(=O)O)c3)o2)cc1OC	MsrA inhibitor 5.1 | MsrA conf inactive
Cc1ccnc(N2C(=O)c3cccc4c([N+](=O)[O-])ccc(c34)C2=O)c1	MsrA inhibitor 12.4 | MsrA conf 8.6
CN1CCc2c(sc3nc(SCC(=O)NCc4ccco4)n(-c4ccccc4)c(=O)c23)C1	MsrA inhibitor 6.4 | MsrA conf inactive
Cc1cccc(-n2c(N)c(-c3nc4ccccc4n3C)c3nc4ccccc4nc32)c1	none
CCn1cc(/C=C(\NC(=O)c2ccc(OC)c(OC)c2)C(=O)NCCCO)c2ccccc21	MsrA inhibitor 5.8 | MsrA conf inactive
COC(=O)C1=C(C)N(Cc2ccc(C(F)(F)F)cc2)C(=NCC2CC2)NC1c1ccccc1 (stereo not given)	none (no result: HTR5A ag, HTR5A inv ctr, MOR-DOR inv ag, MOR-DOR ag, bovine MsrA act)
Cc1ccc(C(NC(=O)C2CCN(Cc3ccc(Oc4ccccc4)cc3)CC2)c2ccccn2)cc1 (stereo not given)	none (no result: HTR5A ag, HTR5A inv ctr, MOR-DOR inv ag, MOR-DOR ag)
Cc1cc(C)c(S(=O)(=O)/N=C2\C=C(NS(=O)(=O)c3ccccc3)C(=O)c3ccccc32)c(C)c1	none
COc1ccc(C(=O)c2[nH]c(N)c(C(=O)NCCc3c[nH]c4ccccc34)c2-c2ccccc2C(F)(F)F)cc1	none (no result: HTR5A ag, HTR5A inv ctr, MOR-DOR inv ag, MOR-DOR ag, bovine MsrA act)
